{"source": "PubChem BioAssay (Tox21)", "note": "The source made the active and inactive calls. Entries that show only a call come without a potency. Unless noted, calls follow the shape of the full dose curve.", "data": [{"target": "Estrogen receptor (Homo sapiens) (UniProt P03372)", "sequence (P03372 whole entry, looked up)": "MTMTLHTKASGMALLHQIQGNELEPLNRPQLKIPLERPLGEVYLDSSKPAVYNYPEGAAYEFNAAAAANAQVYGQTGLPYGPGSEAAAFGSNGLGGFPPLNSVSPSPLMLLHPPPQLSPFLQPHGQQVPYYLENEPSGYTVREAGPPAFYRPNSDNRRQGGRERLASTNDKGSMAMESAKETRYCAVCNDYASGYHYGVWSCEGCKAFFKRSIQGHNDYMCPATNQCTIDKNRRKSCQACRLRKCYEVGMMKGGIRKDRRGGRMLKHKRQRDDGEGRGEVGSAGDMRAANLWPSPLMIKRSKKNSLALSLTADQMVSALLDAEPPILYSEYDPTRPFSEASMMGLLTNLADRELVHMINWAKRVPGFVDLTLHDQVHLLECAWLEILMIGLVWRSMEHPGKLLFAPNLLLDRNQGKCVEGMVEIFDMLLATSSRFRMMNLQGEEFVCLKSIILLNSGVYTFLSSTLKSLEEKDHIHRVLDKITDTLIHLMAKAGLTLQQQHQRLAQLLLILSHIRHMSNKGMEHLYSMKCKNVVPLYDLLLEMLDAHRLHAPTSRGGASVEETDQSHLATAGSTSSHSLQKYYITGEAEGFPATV", "assay": "qHTS assay to identify small molecule antagonists of the estrogen receptor alpha (ER-alpha) signaling pathway (AID 743069; active = well fitted curve in the direction sought with a large enough effect in the signal ratio in the repeat runs, not every such curve was filed as active; inconclusive = weak or mixed curves, or effect the other way; inactive = no such curve, though single readings can be large or run the other way; the % refers to the signal ratio)", "details": "HEK293 ER-alpha-UAS-bla, beta-lactamase ratio, antagonist mode; series mostly up to 69.4 µM", "method_in_brief": "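Estradiol-stimulated ER-alpha-UAS-bla HEK293 cells, 18 hr compound exposure at 37C. LiveBLAzer B/G substrate, 2 hr RT, fluorescence read.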", "values": [{"smiles": "CC1=CC(C)C(C=O)C(C)C1", "note": "(centres undefined)", "Potency": "inactive"}, {"smiles": "C=C(C)C(=O)OCCCCCCCCCCCCCCCCCC", "Potency": "inactive"}, {"smiles": "CCO[Si](CCCN=C=O)(OCC)OCC", "Potency": "inactive"}, {"smiles": "O=S(=O)(O)c1ccccc1O", "Potency": "inactive"}, {"smiles": "Cc1c(C)n(CCN(C)C)c2ccc(C(=O)OCCN(C)C)cc12", "Potency": "inactive"}, {"smiles": "C=C(C)C(=O)NCCC[N+](C)(C)C", "Potency": "inactive"}]}, {"test_system": "not listed separately", "assay": "qHTS assay to identify small molecule antagonists of the estrogen receptor alpha (ER-alpha) signaling pathway - cell viability counter screen (AID 743074);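 also: HEK293 cells carrying ER-alpha-UAS-bla reporter stimulated with 17beta-estradiol; nearly all actives have a fitted effect of over 45% in size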", "details": "ERalpha-bla HEK293 viability, CellTiter-Glo luminescence, 18 h; series mostly up to 69.4 µM", "values": [{"smiles": "Cc1cc(C)c(NC(=O)CN(CC(=O)O)CC(=O)O)c(C)c1Br", "outcome": "inactive"}, {"smiles": "OC/C=C/c1ccccc1", "outcome": "inactive"}, {"smiles": "C#CC(O)C(CC)CCCC", "note": "(centres undefined)", "outcome": "inactive"}, {"smiles": "C=CCOc1nc(OCC=C)nc(OCC=C)n1", "outcome": "inactive"}, {"smiles": "CCCCCN(CCCCC)C(=O)C(CCC(=O)O)NC(=O)c1ccc(Cl)c(Cl)c1", "note": "(centres undefined)", "outcome": "inactive"}, {"smiles": "OCCCCCCO", "outcome": "inactive"}, {"smiles": "NS(=O)(=O)c1cc2c(cc1C(F)(F)F)NC(Cc1ccccc1)NS2(=O)=O", "note": "(centres undefined)", "outcome": "inactive"}, {"smiles": "CC(C=O)Cc1ccc(C(C)C)cc1", "note": "(centres undefined)", "outcome": "inactive"}, {"smiles": "CC1=CC(=O)CCC1", "outcome": "inactive"}, {"smiles": "O=C(O)/C=C/c1ccc(/C=C/C(=O)O)cc1", "outcome": "inactive"}, {"smiles": "CCCOCC(C)OCC(C)O", "note": "(centres undefined)", "outcome": "inactive"}, {"smiles": "OC[C@H]1O[C@@H]2O[C@H]3[C@H](O)[C@@H](O)[C@@H](O[C@H]4[C@H](O)[C@@H](O)[C@@H](O[C@H]5[C@H](O)[C@@H](O)[C@@H](O[C@H]6[C@H](O)[C@@H](O)[C@@H](O[C@H]7[C@H](O)[C@@H](O)[C@@H](O[C@H]8[C@H](O)[C@@H](O)[C@@H](O[C@H]9[C@H](O)[C@@H](O)[C@@H](O[C@H]1[C@H](O)[C@H]2O)O[C@@H]9CO)O[C@@H]8CO)O[C@@H]7CO)O[C@@H]6CO)O[C@@H]5CO)O[C@@H]4CO)O[C@@H]3CO", "outcome": "inactive"}, {"smiles": "OCc1ccccn1", "outcome": "inactive"}, {"smiles": "NC(=O)CCCCC1CCSS1", "note": "(centres undefined)", "outcome": "inactive"}, {"smiles": "CSc1ccc(C=O)cc1", "outcome": "inactive"}, {"smiles": "CCCc1ccccc1O", "outcome": "inactive"}, {"smiles": "CCCC(=O)O[C@]1(C(=O)CCl)[C@@H](C)C[C@H]2[C@@H]3CCC4=CC(=O)C=C[C@]4(C)[C@@]3(F)C(=O)C[C@@]21C", "outcome": "inactive"}, {"smiles": "CCOC(=O)Cn1c(=O)sc2cccc(Cl)c21", "outcome": "inactive"}, {"smiles": "COC(=O)CCCC(=O)O", "outcome": "inactive"}, {"smiles": "C/C=C1\\C(=O)C[C@H]2[C@@H]3CCC4=CC(=O)CC[C@]4(C)[C@H]3CC[C@]12C", "outcome": "inactive"}, {"smiles": "FC(F)(F)C(F)(F)C(F)(F)C(F)(F)C(F)(F)C(F)(F)C(F)(F)C(F)(F)C(F)(F)C(F)(F)F", "activity, negative = cytotoxicity": "-10% [at 6.72 µM] (inactive)"}, {"smiles": "C=CC(=O)OCCCCCC", "outcome": "inactive"}, {"smiles": "COc1cc(CCC(C)=O)ccc1O", "outcome": "inactive"}, {"smiles": "CCn1cc(C(=O)O)c(=O)c2cc(F)c(N3CCN(C)CC3)cc21", "outcome": "inactive"}, {"smiles": "C#CC(O)CCCCC", "note": "(centres undefined)", "outcome": "inactive"}, {"smiles": "Cc1c(C)n(CCN(C)C)c2ccc(C(=O)OCCN(C)C)cc12", "outcome": "inactive"}, {"smiles": "C=CC(=O)N1CCOCC1", "outcome": "inactive"}, {"smiles": "OCC(O)[C@@H](O)[C@H](O)[C@H](O)CO[C@H]1O[C@H](CO)[C@@H](O)[C@H](O)[C@H]1O", "note": "(some centres undefined)", "outcome": "inactive"}, {"smiles": "CCCCCCCCC=O", "outcome": "inactive"}, {"smiles": "CC(CCO)CCCC(C)(C)O", "note": "(centres undefined)", "outcome": "inactive"}, {"smiles": "C[C@H]1O[C@@H](n2cc(F)c(=O)[nH]c2=O)[C@H](O)[C@@H]1O", "outcome": "inactive"}, {"smiles": "CCCCCCCCCCC1CO1", "note": "(centres undefined)", "outcome": "inactive"}, {"smiles": "N[C@@H](CS)C(=O)O", "outcome": "inactive"}]}, {"target": "Estrogen receptor (Homo sapiens) (UniProt P03372)", "assay": "qHTS assay to identify small molecule agonists of the estrogen receptor alpha (ER-alpha) signaling pathway (AID 743075);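 also: HEK293 GripTite cells with ER-alpha and UAS-driven beta-lactamase reporter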; also: potency is read from the fitted curve at half-maximal effect", "details": "HEK293 ER-alpha-UAS-bla, beta-lactamase FRET ratio, 18 h; series mostly up to 70.1 µM", "values": [{"smiles": "CC1=CC(C)C(C=O)C(C)C1", "note": "(centres undefined)", "Potency": "inactive"}, {"smiles": "C=C(C)C(=O)OCCCCCCCCCCCCCCCCCC", "Potency": "inactive"}, {"smiles": "CCCCCN(CCCCC)C(=O)C(CCC(=O)O)NC(=O)c1ccc(Cl)c(Cl)c1", "note": "(centres undefined)", "Potency": "inactive"}, {"smiles": "CCO[Si](CCCN=C=O)(OCC)OCC", "Potency": "inactive"}, {"smiles": "OCc1ccccn1", "Potency": "inactive"}, {"smiles": "NC(=O)CCCCC1CCSS1", "note": "(centres undefined)", "Potency": "239 nM [inconclusive] (active)"}, {"smiles": "CCCC(=O)O[C@]1(C(=O)CCl)[C@@H](C)C[C@H]2[C@@H]3CCC4=CC(=O)C=C[C@]4(C)[C@@]3(F)C(=O)C[C@@]21C", "Potency": "inactive"}, {"smiles": "CCOC(=O)Cn1c(=O)sc2cccc(Cl)c21", "Potency": "inactive"}, {"smiles": "COC(=O)CCCC(=O)O", "Potency": "inactive"}, {"smiles": "C/C=C1\\C(=O)C[C@H]2[C@@H]3CCC4=CC(=O)CC[C@]4(C)[C@H]3CC[C@]12C", "Potency": "inactive"}, {"smiles": "CCn1cc(C(=O)O)c(=O)c2cc(F)c(N3CCN(C)CC3)cc21", "Potency": "inactive"}, {"smiles": "O=S(=O)(O)c1ccccc1O", "Potency": "inactive"}, {"smiles": "Cc1c(C)n(CCN(C)C)c2ccc(C(=O)OCCN(C)C)cc12", "Potency": "inactive"}, {"smiles": "C=C(C)C(=O)NCCC[N+](C)(C)C", "Potency": "inactive"}]}, {"target": "Estrogen receptor (Homo sapiens) (UniProt P03372)", "assay": "qHTS assay to identify small molecule agonists of the estrogen receptor alpha (ER-alpha) signaling pathway using the BG1 cell line (AID 743079; active = well fitted activation curve with a large enough effect in the repeat runs; inconclusive = weak or mixed curves, or effect the other way; inactive = no such curve, though single readings can be large or run the other way; also: nearly all actives have a fitted effect of over 20% in size; also: potency is read from the fitted curve at half-maximal effect)", "details": "BG1Luc4E2 cells, ERE-luciferase agonist, 22 h; series mostly up to 70.3 µM", "values": [{"smiles": "CC1=CC(C)C(C=O)C(C)C1", "note": "(centres undefined)", "Potency": "inactive"}, {"smiles": "CCO[Si](CCCN=C=O)(OCC)OCC", "Potency": "inactive"}, {"smiles": "OCc1ccccn1", "Potency": "inactive"}, {"smiles": "NC(=O)CCCCC1CCSS1", "note": "(centres undefined)", "Potency": "26.6 nM (active)"}, {"smiles": "CCCC(=O)O[C@]1(C(=O)CCl)[C@@H](C)C[C@H]2[C@@H]3CCC4=CC(=O)C=C[C@]4(C)[C@@]3(F)C(=O)C[C@@]21C", "Potency": "inactive"}, {"smiles": "CCOC(=O)Cn1c(=O)sc2cccc(Cl)c21", "Potency": "inactive"}, {"smiles": "COC(=O)CCCC(=O)O", "Potency": "inactive"}, {"smiles": "CCn1cc(C(=O)O)c(=O)c2cc(F)c(N3CCN(C)CC3)cc21", "Potency": "inactive"}, {"smiles": "O=S(=O)(O)c1ccccc1O", "Potency": "inactive"}, {"smiles": "CCCCCCCCC=O", "Potency": "inactive"}, {"smiles": "C=C(C)C(=O)NCCC[N+](C)(C)C", "Potency": "inactive"}]}]}
